From PubChem BioAssay (NCI)
“And” between values parts separate entries of the source, which are not always exact repeats. Equal entries are not always repeated. About 83,000 compounds went through this panel and 20% of them were active in at least one assay; those are over-represented in the sample as a whole.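 Assay: single dose, 48 h. Readout: percent growth (0 = no net growth; negative = cell death). Active: <10.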 The source made the active and inactive calls.

How the values were obtained:
Test in all cases: NCI-60 one-dose screen, 48 h (100 = growth as untreated, 0 = no growth, -100 = all killed)
[1] = system: SK-MEL-2 melanoma
[2] = system: EKVX NSCLC
[3] = system: SN12C renal
[4] = system: UO-31 renal
[5] = system: TK-10 renal
[6] = system: ACHN renal
[7] = system: CAKI-1 renal
[8] = system: A498 renal
[9] = system: CCRF-CEM leukemia
[10] = system: MOLT-4 leukemia

Measured: growth

NC1=C(Cl)C(=O)c2ccccc2C1=O
inactive: [1]; 10 µM 51.9% | [2]; 10 µM 107% | [3]; 10 µM 62.5% | [4]; 10 µM 84.3% | [5]; 10 µM 120% | [6]; 10 µM 76.8% | [7]; 10 µM 89.5% | [8]; 10 µM 104% | [9]; 10 µM 46% | [10]; 10 µM 56.1%

CCCC1CCC(=C2C(=O)CCC2=O)O1 (centres undefined)
inactive: [1]; 10 µM 116% and 125% | [2]; 10 µM 86.2% and 101% | [3]; 10 µM 90.5% and 101% | [4]; 10 µM 84.8% and 96.3% | [5]; 10 µM 98.2% and 118% | [6]; 10 µM 95.7% and 96.2% | [7]; 10 µM 93.9% and 90.5% | [8]; 10 µM 108% and 105% | [9]; 10 µM 123% and 99.8% | [10]; 10 µM 134% and 120%

COc1cccc2c1C(=O)c1c(O)c3c(c(O)c1C2=O)C[C@@](O)(C(C)=O)C[C@@H]3OC1CC(N)C(O)C(C)O1 (some centres undefined)
active: [1]; 10 µM -38.6% | [2]; 10 µM -3.48% | [3]; 10 µM 8.87% | [5]; 50 µM -97.7% and -90.9% | [6]; 10 µM 0.546% | [7]; 10 µM -31.1% | [8]; 10 µM -71.7% | [9]; 10 µM -24.1% | [10]; 10 µM -26.1%
inactive: [4]; 10 µM 11.3% | [5]; 10 µM 18.5%

COc1cccc2c1C(=O)c1c(O)c3c(c(O)c1C2=O)C[C@@](O)(C(=O)CO)C[C@@H]3OC1CC(N)C(O)C(C)O1 (some centres undefined)
inactive: [1]; 0.0025 µM 112% | [1]; 1 µM 31.3% | [1]; 2.5 µM 75.1% | [2]; 0.0025 µM 102% | [2]; 1 µM 65.8% | [2]; 2.5 µM 88.8% | [2]; 10 µM 24.6% | [3]; 0.0025 µM 104% | [3]; 10 µM 12% | [4]; 0.0025 µM 87.1% | [4]; 1 µM 61.3% | [4]; 2.5 µM 67.3% | [5]; 1 µM 63.3% | [5]; 2.5 µM 57.7% | [5]; 10 µM 25.4% | [6]; 0.0025 µM 102% | [6]; 1 µM 19.6% | [6]; 2.5 µM 35.6% | [7]; 1 µM 45% | [7]; 2.5 µM 17.6% | [8]; 0.0025 µM 93.5% | [8]; 1 µM 76.5% | [8]; 2.5 µM 52.6% | [9]; 0.0025 µM 104% | [9]; 1 µM 26.8% | [9]; 2.5 µM 53.3% | [10]; 0.0025 µM 94.5%
active: [1]; 10 µM -28.5% | [3]; 1 µM -4.11% | [3]; 2.5 µM 2.46% | [4]; 10 µM 4.05% | [6]; 10 µM -13.8% | [7]; 10 µM -28.9% | [9]; 10 µM -11.8% | [10]; 1 µM 5.51% | [10]; 2.5 µM -21.6% | [10]; 10 µM -12%

Cc1cc(O)c(C(C)C)cc1Cl
inactive: [1]; 10 µM 117% | [2]; 10 µM 103% | [3]; 10 µM 104% | [4]; 10 µM 89.8% | [5]; 10 µM 97.6% | [6]; 10 µM 106% | [7]; 10 µM 99.7% | [8]; 10 µM 118% | [9]; 10 µM 104% | [10]; 10 µM 99%

CSC1SCC2C(=O)N(C)C(C(C)C)C(=O)OCC(NC(=O)c3cnc4ccccc4n3)C(=O)NC(C)C(=O)N(C)C1C(=O)N(C)C(C(C)C)C(=O)OCC(NC(=O)c1cnc3ccccc3n1)C(=O)NC(C)C(=O)N2C (centres undefined)
inactive: [4]; 10 µM 13.4% | [5]; 10 µM 20.1%
active: [1]; 10 µM -28.3% | [2]; 10 µM -8.18% | [3]; 10 µM 8.11% | [6]; 10 µM 2.44% | [7]; 10 µM -13% | [8]; 10 µM -76.6% | [9]; 10 µM -25.7% | [10]; 10 µM -33.8%

NNc1ccc2ccccc2c1
inactive: [1]; 10 µM 101% and 108% | [2]; 10 µM 76.7% and 93% | [3]; 10 µM 94.7% and 102% | [4]; 10 µM 52.5% and 68.7% | [5]; 10 µM 109% and 120% | [6]; 10 µM 81.6% and 98.7% | [7]; 10 µM 84.6% and 95.5% | [8]; 10 µM 88.5% | [9]; 10 µM 84.1% and 114% | [10]; 10 µM 94.3% and 109%

COC(=O)C1=COC(C)C2C[n+]3ccc4c([nH]c5ccccc54)c3CC12 (centres undefined)
inactive: [1]; 10 µM 103% and 85.1% | [2]; 10 µM 102% and 93% | [3]; 10 µM 95.9% and 78.7% | [4]; 10 µM 79.1% and 73.4% | [5]; 10 µM 107% and 126% | [5]; 100 µM 110% and 56.8% | [6]; 10 µM 99.7% and 88.9% | [7]; 10 µM 101% and 94.4% | [8]; 10 µM 72.8% and 94.7% | [9]; 10 µM 97.4% and 104% | [10]; 10 µM 98.8% and 94.3%

O=C1C=CC(=CC=C2C=CN(CCCCCCCCCCCO)C=C2)C=C1
inactive: [1]; 10 µM 33.5% | [2]; 10 µM 26.3% | [3]; 10 µM 10.4% | [5]; 10 µM 58.8% | [6]; 10 µM 90.9% | [7]; 10 µM 90.4% | [8]; 10 µM 95.1% | [9]; 10 µM 29.5% | [10]; 10 µM 41.9%

CO[C@H](C(=O)[C@@H](O)[C@@H](C)O)[C@@H]1Cc2cc3cc(OC4CC(OC5CC(O)C(O)C(C)O5)C(O)C(C)O4)c(C)c(O)c3c(O)c2C(=O)[C@H]1OC1CC(OC2CC(OC3CC(C)(O)C(O)C(C)O3)C(O)C(C)O2)C(O)C(C)O1 (some centres undefined)
inactive: [2]; 10 µM 16.8% | [3]; 10 µM 24.8% | [7]; 10 µM 17.2%
active: [1]; 10 µM -43.9% | [4]; 10 µM -4.43% | [5]; 10 µM 9.9% | [6]; 10 µM 3.72% | [9]; 10 µM 3.86% | [10]; 10 µM 6.22%

COc1c(O)cc2oc3cc(O)c(CC=C(C)C)c(O)c3c(=O)c2c1CC=C(C)C
inactive: [1]; 10 µM 89.8% | [2]; 10 µM 54% | [3]; 10 µM 51.5% | [4]; 10 µM 49.3% | [5]; 10 µM 89.1% | [6]; 10 µM 58.8% | [7]; 10 µM 56.2% | [8]; 10 µM 97.2% | [9]; 10 µM 47.8% | [10]; 10 µM 42.3%

O=C1C=C(O)c2ccccc2C1=O.[Ag]
inactive: [3]; 10 µM 103% | [4]; 10 µM 82.9% | [5]; 10 µM 157% | [6]; 10 µM 95.2% | [7]; 10 µM 94.4% | [8]; 10 µM 93.3% | [9]; 10 µM 101% | [10]; 10 µM 105%

OCC(O)C(O)C(O)C(/C=N/Nc1ccccc1)=N/Nc1ccccc1 (centres undefined)
inactive: [1]; 10 µM 121% | [3]; 10 µM 95.9% | [4]; 10 µM 61.1% | [5]; 10 µM 91.8% | [6]; 10 µM 67.5% | [7]; 10 µM 78% | [8]; 10 µM 43.9% | [9]; 10 µM 75.4% | [10]; 10 µM 101%

CC[N+](CC)=c1ccc2nc3c(cc(N)c4ccccc43)oc-2c1
active: [1]; 10 µM -75.1% | [2]; 10 µM -66.6% | [3]; 10 µM -40.8% | [4]; 10 µM -56.7% | [5]; 10 µM -74.2% | [6]; 10 µM -77.6% | [7]; 10 µM -79% | [8]; 10 µM -76.4% | [10]; 10 µM -44.4%
inactive: [9]; 10 µM 19.8%

Cc1cc(NS(=O)(=O)c2ccc(N=Nc3cc(N=Nc4ccc(S(=O)(=O)Nc5cc(C)nc(C)n5)cc4)c4c(NC(=O)C(Cl)Cl)cccc4c3OC(=O)C(Cl)Cl)cc2)nc(C)n1 (tested in a mixture with another compound)
inactive: [3]; 10 µM 100% and 101% | [4]; 10 µM 68.9% and 72.2% | [5]; 10 µM 148% and 150% | [6]; 10 µM 89.5% and 94.4% | [7]; 10 µM 96.7% and 88.6% | [8]; 10 µM 116% and 101% | [9]; 10 µM 95.3% and 99.6% | [10]; 10 µM 102% and 105%

Oc1ccc(N=Nc2ccccn2)c(O)c1
active: [4]; 10 µM 5.48% | [9]; 10 µM 3.95% | [10]; 10 µM 4.34%
inactive: [1]; 10 µM 27.8% | [2]; 10 µM 24.1% | [3]; 10 µM 20.5% | [5]; 10 µM 36.1% | [6]; 10 µM 13.8% | [8]; 10 µM 59.2%

C[n+]1c2cc(N)ccc2cc2ccc(N)cc21
9.49% (active) [middle of 4 runs]: [10]; 10 µM
17.7% (inactive) [middle of 4 runs]: [9]; 10 µM
active: [2]; 10 µM -23.9% and 5.67% and -26.5% | [6]; 10 µM 6.76% [middle of 4 runs] | [7]; 10 µM -22.5% and 9.14%

CCN(CC)c1ccc(NC(C(=O)c2ccccc2)c2ccccc2)cc1 (centres undefined)
inactive: [1]; 10 µM 78.4% | [5]; 10 µM 41% | [7]; 10 µM 17.8% | [9]; 10 µM 10.3% | [10]; 10 µM 12.8%
active: [3]; 10 µM 1.65% | [4]; 10 µM -24.8% | [6]; 10 µM -34.6%

CN(C)C(=S)SC(=S)N(C)C
inactive: [1]; 10 µM 107% and 93.2% | [3]; 10 µM 101% and 103% | [4]; 10 µM 91.2% and 79.1% | [5]; 10 µM 113% and 112% | [6]; 10 µM 101% and 107% | [7]; 10 µM 104% and 103% | [8]; 10 µM 94.7% | [9]; 10 µM 80.6% and 71.3% | [10]; 10 µM 92.4% and 85%

CC(C)C1=C(O)C2=C(C(=O)C1=O)C1(C)CCCC(C)(C)C1CC2O (centres undefined)
18.6% (inactive) and -89% (active): [5]; 100 µM
